The nature of experiment [1]: NCI Yeast Anticancer Drug Screen. Data for the rad50 strain (AID 155).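 Note: 0% = growth of vehicle-only cultures of the same strain.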 The conditions noted are these: S. cerevisiae rad50 strain growth inhibition, active compounds read high. The procedure, abridged: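 A DNA repair-deficient yeast mutant serves as the test organism; compound-induced growth inhibition is calculated against vehicle-treated cells.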
The nature of experiment [2]: NCI Yeast Anticancer Drug Screen. Data for the mec2-1 strain (AID 157). The settings on record: S. cerevisiae mec2-1 strain, active compounds read high. The procedure, abridged: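 Growth inhibition is read against vehicle-treated controls after compound exposure of the mec2-1 yeast strain, which is defective in DNA damage repair or cell cycle control.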
A short description of experiment [3]: NCI Yeast Anticancer Drug Screen. Data for the sgs1 mgt1 strain (AID 161).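 Note: 0% = growth of cultures given vehicle only.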 The settings on record: S. cerevisiae sgs1 mgt1 strain, active compounds read high. The procedure, abridged: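 Growth of a repair-deficient yeast mutant was monitored after compound treatment and expressed as inhibition relative to vehicle-treated cultures.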
Experiment [4] is described as follows: NCI Yeast Anticancer Drug Screen. Data for the cln2 rad14 strain (AID 165).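 Note: 0% = growth equal to vehicle treated cultures.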 The conditions noted are these: S. cerevisiae cln2 rad14 strain, active compounds read high. The procedure, abridged:
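Growth inhibition, relative to vehicle-treated controls, is the read-out. The test organism is a yeast strain with defined genetic alterations, cln2 rad14.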

Experiment [5] can be described thus: NCI Yeast Anticancer Drug Screen. Data for the bub3 strain (AID 167). The conditions noted are these: S. cerevisiae bub3 mutant strain, active compounds read high. The procedure, abridged: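 Inhibition values come from growth of compound-treated mutant yeast normalised to vehicle-treated controls.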
The nature of experiment [6]: NCI Yeast Anticancer Drug Screen. Data for the mlh1 rad18 strain (AID 175). The conditions noted are these: S. cerevisiae mlh1 rad18 strain growth inhibition, active compounds read high. The procedure, abridged: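 Cells of a genetically altered yeast strain, deficient in DNA damage repair, were treated with compound. Their growth was then compared with that of vehicle-treated cultures to give inhibition.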

Where [7] appears, read: at 5.0 µM (retest, dose inferred, filed as 0.5).
Setting [8] is: at 50.0 µM (retest, dose inferred, filed as 5.0).

Each structure is given as a SMILES string. This is part of a sample that, as a whole, favours compounds with a hit. Of some 79,000 tested, about 15% had one in any assay. Values without a mark were called inactive. Active and inactive are the calls of the source. Cut-off read from the data, not from the text of the source: active = growth inhibition above about 70%; inactive = the rest.

Take `Cc1ccc(NC(=S)SCc2ccc(Cl)cc2)cc1C`: the growth inhibition was 12% in experiment [1] (setting [7]); 94% (active) in experiment [1] (setting [8]); 94.9% (active) in experiment [1] (at 50.0 µM); -5% in experiment [2] (setting [7]); 60% in experiment [2] (setting [8]); 98.2% (active) in experiment [2] (at 50.0 µM). Also, the growth inhibition was 1% in experiment [3] (setting [7]); 94% (active) in experiment [3] (setting [8]); 98% (active) in experiment [3] (at 50.0 µM); -4% in experiment [4] (setting [7]); 34% in experiment [4] (setting [8]); 86.8% (active) in experiment [4] (at 50.0 µM). For the same compound, the growth inhibition is 18% in experiment [5] (setting [7]); 68% in experiment [5] (setting [8]); 97.5% (active) in experiment [5] (at 50.0 µM); 1% in experiment [6] (setting [7]); 82% (active) in experiment [6] (setting [8]); 98.6% (active) in experiment [6] (at 50.0 µM).

Consider `Cc1ccc(C2(c3ccc(F)cc3)OC(=O)c3ccccc32)c(O)c1` (configuration not stated), for which the growth inhibition was 11% in experiment [1] (setting [7]); 99% (active) in experiment [1] (setting [8]); 86.2% (active) in experiment [1] (at 50.0 µM); 13% in experiment [2] (setting [7]); 99% (active) in experiment [2] (setting [8]); 88.7% (active) in experiment [2] (at 50.0 µM). Further, the growth inhibition in experiment [3] (setting [7]) was -14%; in experiment [3] (setting [8]) it was 99% (active); in experiment [3] (at 50.0 µM), 97% (active); in experiment [4] (setting [7]), 3%; in experiment [4] (setting [8]), 99% (active); in experiment [4] (at 50.0 µM), 93.8% (active). Besides, the growth inhibition in experiment [5] (setting [7]) is 11%; in experiment [5] (setting [8]), 99% (active); in experiment [5] (at 50.0 µM) it was 98.8% (active); in experiment [6] (setting [7]) it was 27%; in experiment [6] (setting [8]), 99% (active); in experiment [6] (at 50.0 µM), 96.3% (active).

For the compound `COc1ccc(C(=O)[O][Sn]([c]2ccccc2)([c]2ccccc2)[c]2ccccc2)c(OC)c1OC`, the growth inhibition was 100% (active) in experiment [1] (setting [7]); 99% (active) in experiment [1] (setting [8]); 98.7% (active) in experiment [1] (at 50.0 µM); 100% (active) in experiment [2] (setting [7]); 100% (active) in experiment [2] (setting [8]); 99.1% (active) in experiment [2] (at 50.0 µM). The growth inhibition was 99% (active) in experiment [3] (setting [7]); 99% (active) in experiment [3] (setting [8]); 98.8% (active) in experiment [3] (at 50.0 µM); 99% (active) in experiment [4] (setting [7]); 99% (active) in experiment [4] (setting [8]); 88.2% (active) in experiment [4] (at 50.0 µM). In addition, the growth inhibition in experiment [5] (setting [7]) was 100% (active); in experiment [5] (setting [8]), 100% (active); in experiment [5] (at 50.0 µM), 98.9% (active); in experiment [6] (setting [7]) it was 99% (active); in experiment [6] (setting [8]), 99% (active); in experiment [6] (at 50.0 µM), 98.4% (active).

Turning to `O=C(NCCCN1CCN(CCCNC(=O)c2cc(-c3ccccc3)nc3ccccc23)CC1)c1cc(-c2ccccc2)nc2ccccc12`, the growth inhibition in experiment [1] (setting [7]) is 49%; in experiment [1] (setting [8]) it was 95% (active); in experiment [1] (at 50.0 µM), 84.6% (active); in experiment [2] (setting [7]) it was 30%; in experiment [2] (setting [8]) it was 95% (active); in experiment [2] (at 50.0 µM) it was 88.7% (active). Further, the growth inhibition is 26% in experiment [3] (setting [7]); 75% (active) in experiment [3] (setting [8]); 8.55% in experiment [3] (at 50.0 µM); 29% in experiment [4] (setting [7]); 41% in experiment [4] (setting [8]); 86.3% (active) in experiment [4] (at 50.0 µM). Also, the growth inhibition is 30% in experiment [5] (setting [7]); 64% in experiment [5] (setting [8]); 86.1% (active) in experiment [5] (at 50.0 µM); 38% in experiment [6] (setting [7]); 96% (active) in experiment [6] (setting [8]); 81.9% (active) in experiment [6] (at 50.0 µM).

With `N/C(=N\N=C/c1ccc(O)c(O)c1O)NO`, the growth inhibition was -2% in experiment [1] (setting [7]); 26% in experiment [1] (setting [8]); 41.1% in experiment [1] (at 50.0 µM); 5% in experiment [2] (setting [7]); 21% in experiment [2] (setting [8]); 17.8% in experiment [2] (at 50.0 µM). Further, the growth inhibition in experiment [3] (setting [7]) is -7%; in experiment [3] (setting [8]), 8%; in experiment [3] (at 50.0 µM), 28.5%; in experiment [4] (setting [7]), -2%; in experiment [4] (setting [8]), -6%; in experiment [4] (at 50.0 µM) it was 17.7%. Moreover, the growth inhibition in experiment [5] (setting [7]) is -4%; in experiment [5] (setting [8]), -3%; in experiment [5] (at 50.0 µM) it was 4.2%; in experiment [6] (setting [7]) it was -5%; in experiment [6] (setting [8]), 7%; in experiment [6] (at 50.0 µM), 64.7%.

For the compound `CC1OC(Oc2c(-c3ccc(O)c(O)c3O)oc3cc(O)ccc3c2=O)C(O)C(O)C1O` (configuration not stated), the growth inhibition in experiment [1] (setting [7]) is -4%; in experiment [1] (setting [8]), -2%; in experiment [1] (at 50.0 µM), 14.4%; in experiment [2] (setting [7]), -10%; in experiment [2] (setting [8]) it was -5%; in experiment [2] (at 50.0 µM) it was 9.6%. In addition, the growth inhibition was -5% in experiment [3] (setting [7]); 8% in experiment [3] (setting [8]); 17.6% in experiment [3] (at 50.0 µM); 3% in experiment [4] (setting [7]); -6% in experiment [4] (setting [8]); 2.9% in experiment [4] (at 50.0 µM). The growth inhibition in experiment [5] (setting [7]) was -3%; in experiment [5] (setting [8]) it was -3%; in experiment [5] (at 50.0 µM), -12.7%; in experiment [6] (setting [7]), -5%; in experiment [6] (setting [8]), -8%; in experiment [6] (at 50.0 µM) it was 27.8%.

Consider `Nc1ccccc1Nc1c([N+](=O)[O-])cc(C(F)(F)F)cc1[N+](=O)[O-]`, for which the growth inhibition is 53% in experiment [1] (setting [7]); 78% (active) in experiment [1] (setting [8]); 89.2% (active) in experiment [1] (at 50.0 µM); 41% in experiment [2] (setting [7]); 55% in experiment [2] (setting [8]); 92.3% (active) in experiment [2] (at 50.0 µM). The growth inhibition in experiment [3] (setting [7]) is 48%; in experiment [3] (setting [8]), 69%; in experiment [3] (at 50.0 µM) it was 92.7% (active); in experiment [4] (setting [7]), 42%; in experiment [4] (setting [8]), 55%; in experiment [4] (at 50.0 µM), 85.5% (active). Moreover, the growth inhibition in experiment [5] (setting [7]) was 46%; in experiment [5] (setting [8]), 61%; in experiment [5] (at 50.0 µM), 91.4% (active); in experiment [6] (setting [7]), 51%; in experiment [6] (setting [8]) it was 76% (active); in experiment [6] (at 50.0 µM), 90.5% (active).

Turning to `COC(=O)Nc1nc2ccc(C(C)(O)c3cccs3)cc2[nH]1` (configuration not stated), the growth inhibition in experiment [1] (setting [7]) is -2%; in experiment [1] (setting [8]), 92% (active); in experiment [1] (at 50.0 µM) it was 97% (active); in experiment [2] (setting [7]) it was -8%; in experiment [2] (setting [8]), 95% (active); in experiment [2] (at 50.0 µM), 98.2% (active). The growth inhibition in experiment [3] (setting [7]) was 3%; in experiment [3] (setting [8]), 95% (active); in experiment [3] (at 50.0 µM), 98% (active); in experiment [4] (setting [7]), -15%; in experiment [4] (setting [8]), 87% (active); in experiment [4] (at 50.0 µM), 92.2% (active). In addition, the growth inhibition is -3% in experiment [5] (setting [7]); 94% (active) in experiment [5] (setting [8]); 97.1% (active) in experiment [5] (at 50.0 µM); -5% in experiment [6] (setting [7]); 95% (active) in experiment [6] (setting [8]); 97.8% (active) in experiment [6] (at 50.0 µM).

As for `Cc1cc2nc3ccc(N)cc3oc-2cc1=[N+](C)C`, the growth inhibition was 6% in experiment [1] (setting [7]); 95% (active) in experiment [1] (setting [8]); 95.6% (active) in experiment [1] (at 50.0 µM); 14% in experiment [2] (setting [7]); 96% (active) in experiment [2] (setting [8]); 92.8% (active) in experiment [2] (at 50.0 µM). Also, the growth inhibition in experiment [3] (setting [7]) is -9%; in experiment [3] (setting [8]), 91% (active); in experiment [3] (at 50.0 µM) it was 74% (active); in experiment [4] (setting [7]) it was -12%; in experiment [4] (setting [8]), 93% (active); in experiment [4] (at 50.0 µM), 81.5% (active). Also, the growth inhibition in experiment [5] (setting [7]) is -8%; in experiment [5] (setting [8]), 94% (active); in experiment [5] (at 50.0 µM), 78.2% (active); in experiment [6] (setting [7]) it was 7%; in experiment [6] (setting [8]), 92% (active); in experiment [6] (at 50.0 µM), 3.8%.
